Data from PubChem BioAssay AID1159580 (chemical genetic matrix, 2015).
The whole screen tested about 5,500 compounds, of which about 2,000 (36%) were called active. Inconclusive results (about 18%) are left out. Rule as the data show it: active = normalized growth mostly below about 0.91 (no sharp cut-off); inconclusive = no clear call, values can overlap the other calls; inactive = mostly above about 0.92. Some of the results follow.

Assay: chemical genetic growth profiling, strain panel (AID 1159580);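 also: tested at 20 µM; growth read once vehicle control cultures reached saturation at 30 °C; 1 = growth at the plate median or of vehicle wells; lower values mean less growth of the strain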
Details: growth OD
[1] = S. cerevisiae deletion strains, locus YAL013W, strain DEP1, hits give low values
[2] = S. cerevisiae deletion strains, locus YBR229C, strain ROT2, hits give low values
[3] = S. cerevisiae deletion strains, locus YDL101C, strain DUN1, hits give low values
[4] = S. cerevisiae deletion strains, locus YDR150W, strain NUM1, hits give low values
[5] = S. cerevisiae deletion strains, locus YEL061C, strain CIN8, hits give low values
[6] = S. cerevisiae deletion strains, locus YGR078C, strain PAC10, hits give low values
[7] = S. cerevisiae deletion strains, locus YHR030C, strain SLT2, hits give low values
[8] = S. cerevisiae deletion strains, locus YHR087W, strain rtc3, hits give low values
[9] = S. cerevisiae deletion strains, locus YJR043C, strain POL32, hits give low values
[10] = S. cerevisiae deletion strains, locus YJR075W, strain HOC1, hits give low values
[11] = S. cerevisiae deletion strains, locus YLR039C, strain RIC1, hits give low values
[12] = S. cerevisiae deletion strains, locus YLR058C, strain SHM2 (second series), hits give low values
[13] = S. cerevisiae deletion strains, locus YLR085C, strain ARP6, hits give low values
[14] = S. cerevisiae deletion strains, locus YLR262C, strain YPT6, hits give low values
[15] = S. cerevisiae deletion strains, locus YML094W, strain GIM5, hits give low values
[16] = S. cerevisiae deletion strains, locus YMR219W, strain ESC1, hits give low values
[17] = S. cerevisiae deletion strains, locus YMR263W, strain SAP30, hits give low values
[18] = S. cerevisiae deletion strains, locus YNL153C, strain GIM3, hits give low values
[19] = S. cerevisiae deletion strains, locus YNL298W, strain CLA4 (second series), hits give low values
[20] = S. cerevisiae deletion strains, locus YNL322C, strain KRE1, hits give low values
[21] = S. cerevisiae deletion strains, locus YNR030W, strain Alg12, hits give low values
[22] = S. cerevisiae deletion strains, locus YPL055C, strain LGE1, hits give low values
[23] = S. cerevisiae deletion strains, locus YPL241C, strain CIN2, hits give low values
[24] = S. cerevisiae deletion strains, locus YPR135W, strain CTF4, hits give low values

Measured: normalized growth

O=[N+]([O-])c1cc(Cl)c(Sc2ccccc2)cc1Sc1ccccc1
inactive: [1] 0.995 | [2] 0.999 | S. cerevisiae deletion strains, locus YCL061C, strain MRC1, hits give low values 0.974 | [3] 1.01 | [4] 0.983 | [5] 0.998 | [6] 0.999 | [7] 0.922 | [8] 0.998 | S. cerevisiae deletion strains, locus YJL187C, strain SWE1, hits give low values 1.03 | [9] 0.992 | [10] 0.994 | [11] 0.998 | [12] 0.992 | [13] 1.03 | [14] 0.909 | [15] 1.03 | [16] 1.01 | [17] 1.01 | [18] 0.993 | [19] 1.01 | [20] 1.01 | [21] 0.977 | S. cerevisiae deletion strains, locus YOL006C, strain TOP1, hits give low values 0.998 | [22] 1.01 | [23] 1.01 | [24] 0.925 | S. cerevisiae strains, strain wild type, hits give low values 1.01

O=[N+]([O-])c1ccc(Sc2ccccc2)c([N+](=O)[O-])c1
inactive: S. cerevisiae deletion strains, locus YDR052C, strain DBF4, hits give low values 0.913 | S. cerevisiae deletion strains, locus YDR477W, strain SNF1, hits give low values 0.75 | S. cerevisiae deletion strains, locus YER123W, strain YCK3, hits give low values 0.685 | S. cerevisiae deletion strains, locus YER133W, strain GLC7, hits give low values 0.803 | S. cerevisiae deletion strains, locus YFR019W, strain FAB1, hits give low values 0.84 | S. cerevisiae deletion strains, locus YFR028C, strain CDC14, hits give low values 0.899 | S. cerevisiae deletion strains, locus YGR040W, strain KSS1, hits give low values 0.784 | S. cerevisiae deletion strains, locus YGR052W, strain FMP48, hits give low values 0.706 | S. cerevisiae deletion strains, locus YHR079C, strain IRE1, hits give low values 0.655 | S. cerevisiae deletion strains, locus YHR082C, strain KSP1, hits give low values 0.719 | S. cerevisiae deletion strains, locus YJL095W, strain BCK1, hits give low values 0.673 | S. cerevisiae deletion strains, locus YJL157C, strain FAR1, hits give low values 0.748 | S. cerevisiae deletion strains, locus YJR066W, strain TOR1 (second series), hits give low values 0.756 | S. cerevisiae deletion strains, locus YJR066W, strain TOR1, hits give low values 0.748 | S. cerevisiae deletion strains, locus YKL203C, strain TOR2, hits give low values 0.785 | S. cerevisiae deletion strains, locus YLR403W, strain SFP1, hits give low values 0.758 | S. cerevisiae deletion strains, locus YML070W, strain DAK1, hits give low values 0.689 | S. cerevisiae deletion strains, locus YNL020C, strain ARK1, hits give low values 0.733 | S. cerevisiae deletion strains, locus YNL183C, strain NPR1, hits give low values 0.708 | S. cerevisiae deletion strains, locus YNL307C, strain MCK1 (second series), hits give low values 0.704 | S. cerevisiae deletion strains, locus YOR061W, strain CKA2, hits give low values 0.768 | S. cerevisiae deletion strains, locus YOR119C, strain RIO1, hits give low values 0.806 | S. cerevisiae deletion strains, locus YOR231W, strain MKK1, hits give low values 0.64 | S. cerevisiae deletion strains, locus YPL031C, strain PHO85, hits give low values 0.73 | S. cerevisiae deletion strains, locus YPL153C, strain RAD53, hits give low values 0.723 | S. cerevisiae deletion strains, locus YPL204W, strain HRR25, hits give low values 0.727
active: S. cerevisiae deletion strains, locus YAR019C, strain CDC15, hits give low values 0.862 | S. cerevisiae deletion strains, locus YBL105C, strain PKC1, hits give low values 0.894 | S. cerevisiae deletion strains, locus YBR135W, strain CKS1, hits give low values 0.874 | S. cerevisiae deletion strains, locus YBR136W, strain MEC1, hits give low values 0.884 | S. cerevisiae deletion strains, locus YBR160W, strain CDC28, hits give low values 0.896 | S. cerevisiae deletion strains, locus YDL017W, strain CDC7, hits give low values 0.89 | S. cerevisiae deletion strains, locus YDL028C, strain MPS1, hits give low values 0.888 | [3] 0.876 | S. cerevisiae deletion strains, locus YDL108W, strain KIN28, hits give low values 0.88 | S. cerevisiae deletion strains, locus YDL132W, strain cdc53, hits give low values 0.867 | S. cerevisiae deletion strains, locus YDL214C, strain PRR2, hits give low values 0.695 | S. cerevisiae deletion strains, locus YDR054C, strain cdc34, hits give low values 0.83 | S. cerevisiae deletion strains, locus YDR226W, strain ADK1, hits give low values 0.858 | S. cerevisiae deletion strains, locus YFL009W, strain cdc4, hits give low values 0.847 | S. cerevisiae deletion strains, locus YFL029C, strain CAK1, hits give low values 0.866 | S. cerevisiae deletion strains, locus YFR003C, strain YPI1, hits give low values 0.886 | S. cerevisiae deletion strains, locus YGR092W, strain DBF2, hits give low values 0.271 | [7] 0.492 | S. cerevisiae deletion strains, locus YHR205W, strain SCH9, hits give low values 0.522 | S. cerevisiae deletion strains, locus YIL147C, strain SLN1, hits give low values 0.885 | S. cerevisiae deletion strains, locus YJL128C, strain PBS2, hits give low values 0.757 | S. cerevisiae deletion strains, locus YJR016C, strain ILV3, hits give low values 0.877 | S. cerevisiae deletion strains, locus YKL048C, strain ELM1, hits give low values 0.71 | S. cerevisiae deletion strains, locus YKL067W, strain YNK1, hits give low values 0.691 | S. cerevisiae deletion strains, locus YKL101W, strain HSL1, hits give low values 0.662 | S. cerevisiae deletion strains, locus YKL193C, strain SDS22, hits give low values 0.876 | S. cerevisiae deletion strains, locus YLR113W, strain HOG1, hits give low values 0.396 | S. cerevisiae deletion strains, locus YLR133W, strain CKI1, hits give low values 0.717 | S. cerevisiae deletion strains, locus YMR001C, strain CDC5, hits give low values 0.868 | S. cerevisiae deletion strains, locus YMR205C, strain PFK2 (second series), hits give low values 0.678 | S. cerevisiae deletion strains, locus YMR277W, strain FCP1, hits give low values 0.868 | S. cerevisiae deletion strains, locus YNL006W, strain LST8, hits give low values 0.87 | S. cerevisiae deletion strains, locus YNL161W, strain CBK1, hits give low values 0.864 | S. cerevisiae deletion strains, locus YNL207W, strain RIO2, hits give low values 0.859 | S. cerevisiae deletion strains, locus YNL222W, strain SSU72, hits give low values 0.88 | S. cerevisiae deletion strains, locus YOL078W, strain AVO1, hits give low values 0.867 | S. cerevisiae deletion strains, locus YOL136C, strain PFK27, hits give low values 0.65 | S. cerevisiae deletion strains, locus YOR329C, strain SCD5, hits give low values 0.884 | S. cerevisiae deletion strains, locus YPL209C, strain IPL1, hits give low values 0.883 | S. cerevisiae deletion strains, locus YPL256C, strain CLN2, hits give low values 0.428 | S. cerevisiae deletion strains, locus YPR025C, strain CCL1, hits give low values 0.893 | S. cerevisiae deletion strains, locus YPR106W, strain ISR1, hits give low values 0.849 | S. cerevisiae deletion strains, locus YPR111W, strain DBF20, hits give low values 0.812 | S. cerevisiae deletion strains, strain NNK1, hits give low values 0.796 | S. cerevisiae deletion strains, strain TSCII, hits give low values 0.853

O=C(O)c1ccccc1Sc1c(C(=O)O)cc([N+](=O)[O-])cc1[N+](=O)[O-]
inactive: [1] 1.01 | [2] 1.01 | [3] 1.02 | S. cerevisiae deletion strains, locus YDL134C, strain PPH21, hits give low values 0.976 | [4] 0.988 | [5] 0.994 | [6] 1.01 | [7] 1.01 | [8] 0.993 | [9] 1 | [10] 1 | [11] 1 | [12] 0.994 | [13] 0.989 | [14] 0.984 | [15] 1.08 | [16] 1.01 | [17] 0.994 | [18] 1.03 | [19] 0.964 | [20] 1.02 | [21] 1.01 | [22] 1.02 | [23] 1.08 | [24] 1.09
